# Hits are enriched below; roughly 2.4% of the tested compounds scored in any of these assays.
# GLP-1R agonist = GLP-1 receptor (human) agonism; actives 0.007% (n = 380,000); Potency, µM (titrated, usually from 45.6 µM), inactives show at the top dose activation, most hits filed as activators; HEK293 GLP-1R CRE-luciferase, luminescence, 4-6 h; cells express a hypersensitive GLP-1R form; P43220; AID 624172; note: potency is the fitted concentration of half-maximal effect; % of control where 0% means no effect
# Target sequence (P43220 whole entry, looked up): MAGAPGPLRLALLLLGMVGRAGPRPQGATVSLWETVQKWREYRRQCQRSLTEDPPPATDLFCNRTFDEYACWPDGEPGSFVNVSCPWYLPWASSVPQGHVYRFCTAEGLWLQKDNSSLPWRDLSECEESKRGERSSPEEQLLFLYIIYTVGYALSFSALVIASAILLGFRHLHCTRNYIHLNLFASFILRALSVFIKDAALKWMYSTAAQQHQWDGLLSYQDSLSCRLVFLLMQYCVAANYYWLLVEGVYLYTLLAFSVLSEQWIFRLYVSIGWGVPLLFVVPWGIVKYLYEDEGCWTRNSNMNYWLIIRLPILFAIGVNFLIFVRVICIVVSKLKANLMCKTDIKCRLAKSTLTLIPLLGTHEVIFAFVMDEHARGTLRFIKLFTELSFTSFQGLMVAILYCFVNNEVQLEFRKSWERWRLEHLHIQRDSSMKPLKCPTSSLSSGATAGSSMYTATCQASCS
# TRHR agonist = activates the human TRH receptor | AID 493084 | actives 0.18% (n = 360,000) | TRHR cells, calcium flux fluo-8, FDSS agonist mode | activation, % at 2 µM | P34981; in the data active = activation above about 30%; note: 0% is about no effect
#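 TRHR-expressing cells loaded with fluo-8 calcium dye; 23 nL library compound pin-transferred, kinetic FDSS fluorescence (Ex 480/Em 530) recorded about 180 s for agonist-induced calcium release, before a 10 nM TRH EC20 addition for potentiator mode.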
# HEK293 tox = cytotoxic in the GLP-1 receptor inverse agonist counter-screen; HEK293 cAMP-luciferase reporter cells, luminescence, 24 h; Potency, µM (highest dose often 38.3 µM), for the others: top-dose activity change, negative = inhibition, hits mostly inhibitors; actives 0.13% (n = 410,000); AID 624418;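 note: loss of luciferase light is scored as toxicity; potency is the fitted concentration of half-maximal effect; % is set by controls: 0 for no effect and ±100 for the full control effect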
#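 Quantitative HTS format, 1536 wells, 200 cells/uL seeded. Compounds: 23 nL, 24 h, 37 °C. Detection: luciferase reagent, luminescence at 12 min RT; decreased signal taken as cytotoxic.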
# GLP1R inv ag = acts as inverse agonist at human GLP-1 receptor; actives 1.6% (n = 410,000); HEK293 GLP-1R CRE-luciferase, luminescence, 24 h; GLP-1R form is constitutively active; Potency, µM (top dose mostly 38.3 µM), for the others: at the top dose activity change, negative = inhibition, actives largely listed as inhibitors; P43220; note: potency is the fitted concentration of half-maximal effect; % is set by controls: 0 for no effect and ±100 for the full control effect; nearly all actives have a fitted effect of over 55% in size
#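 Cells are plated, allowed 12 hours at 37 deg C, then treated with compounds for 24 hr before luciferase detection reagent is added and luminescence is read after 12 min at room temperature. The HEK293 line carries constitutively active GLP-1R with a cAMP-responsive reporter.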
# PTHR1 ag = PTHR1 (human) receptor agonism. Q03431. HEK293 GP2 PTHR1 cells, GloSensor cAMP luminescence, 1 h. Potency, µM (series often up to 115 µM), inactives show at the top dose activation, actives largely listed as activators. actives 0.075% (n = 410,000). AID 743266; note: potency is the fitted concentration of half-maximal effect; nearly all actives have a fitted effect of over 55% in size
#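 HEK-293-derived GP2 cells expressing PTHR1 and a GloSensor cAMP reporter, 3,000/well, plated overnight, given luciferin plus IBMX (each 0.5 mM as added) for 1 h at 37 °C, then compound for 1 h at 37 °C. Luminescence was read after 15 min at room temperature.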
# TRHR PAM = allosteric enhancers of human TRH receptor; actives 0.66% (n = 360,000); P34981; enhancement, % at 2 µM; TRHR cells, fluo-8 calcium fluorescence, EC20 TRH enhancement; in the data active = enhancement above about 30%; note: 0% is about no effect
#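 TRHR-expressing cells loaded with fluo-8 calcium dye were read kinetically (ex 480/em 530) during compound addition, then stimulated with an EC20 of TRH (10 nM final). Enhancement of the Gq-mediated intracellular calcium response was scored.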
# * = called active by the depositor; i = inactive; ? = inconclusive; . = not tested or not shown; [ ] = remark or other dose. Unless noted, calls come from the whole dose curve; as a rule, active = well fitted curve in the direction sought with a large enough effect; inconclusive = small, poorly fitted or top-dose-only effect, or another doubt; inactive = no such curve, though single readings can be large; an effect the other way counts as inactive or inconclusive.
SMILES,GLP-1R agonist,TRHR agonist,HEK293 tox,GLP1R inv ag,PTHR1 ag,TRHR PAM
CC(=O)Nc1ccc(CNc2nc(NC(C)C)nc3cc(-c4ccccc4)sc23)cc1,-13.3%,.,?,11.2µM*,-37.0%,.
CC1Cc2ccccc2N1C(=S)NC(=O)c1ccc(Cl)cc1Cl (stereo not given),-15.4%,-0.5,?,10µM*,-16.6%,0.2
Cc1cc(F)c(F)c(C(=O)N2C(C)CCCC2C)c1Cl (stereo not given),-1.8%,-0.5,-14.7%,-20.1%,-24.3%,12.9
CCOc1ccc(N2C(=O)C(CC(=O)Nc3ccccc3)N(Cc3ccccn3)C2=S)cc1 (stereo not given),-1.4%,-0.1,-2.5%,?,?,8.4
Cc1cccc(COCC(Cc2ccccc2)N2CCN(C(=O)c3ccc(C(F)(F)F)cc3)CCC2=O)c1 (stereo not given),-0.2%,0.0,-11.4%,11.2µM*,-14.8%,-2.5
Cc1cc(C)cc(Nc2cc(C(=O)NC3CCCCC3)c3ccccc3n2)c1,0.2%,-0.5,2.7%,20.2%,?,7.2
Cc1occc1C(=O)NNS(=O)(=O)c1ccc(Cl)cc1,-0.9%,-1.4,4.7%[1.53 µM],9.5%,i,36.8*
Cc1ccc([C@@H]2CC=C(C(=O)O)[C@H](c3ccc(Cl)cc3)N2S(=O)(=O)c2ccccc2C)cc1,-3.2%,.,-18.5%,8.91µM*,-28.7%,.
COc1ccc(N(CC(=O)NC2CCCCC2)C(=O)c2ccc(C)s2)cc1OC,9.4%,-1.0,4.1%,-28.5%,7.5%,31.8*
COc1cccc(COC(=O)c2cc(=O)[nH]c3ccc(S(=O)(=O)N4CCOCC4)cc23)c1OC,7.1%,0.0,-3.3%,1.2%,-9.2%,4.5
C[N+]1(CCCCC[N+]2(C)CCCC2)CCCC1,1.0%,.,.,.,.,.
COc1ccc(/C=N/Nc2ccccc2)cc1Cn1nc(C)c([N+](=O)[O-])c1C,-1.9%,-1.1,-27.6%,3.98µM*,i,-6.2
CC(C)(C)c1ccc(Oc2ccc(NC(=O)c3cccs3)cn2)cc1,27.3%,2.2,1.4%,?,-43.1%,-0.4
O=C(Nc1ccc2c(c1)OCCO2)c1c(Cl)cccc1Cl,6.8%,.,-14.8%,?,-3.9%,.
CCC(C)NC(=O)Cn1c(=O)n(-c2ccc(C)cc2)c(=O)c2ccccc21 (stereo not given),-1.4%,-0.9,-15.7%,7.0%,i,0.2
O=[N+]([O-])c1cc(Cl)ccc1Sc1cccc2cccnc12,4.9%,-0.4,-11.7%,0.8%,-20.5%,1.1
Fc1ccc(C2=CC(c3ccco3)n3ncnc3N2)cc1 (stereo not given),-2.4%,-0.2,i,16.6%,i,2.0
N#Cc1ccc(NC(=O)Nc2ccc(Oc3ccc(NC(=O)Nc4ccc(C#N)cc4)cc3)cc2)cc1,-8.2%,0.4,-16.0%,?,-22.3%,37.1*
CC1OC(CC(=O)O)CC2=C1C(=O)c1c(O)cccc1C2=O (stereo not given),-27.9%,.,0.891µM*,?,-43.8%,.
CC(C)c1ccc(NC(=O)N2CCN(c3ccc(Cl)c(Cl)c3)CC2)cc1,.,0.3,-22.9%,7.94µM*,-89.6%,-3.5
CCCCCN1C(=O)/C(=C/c2c(N3CCc4ccccc4C3)nc3ccccn3c2=O)SC1=S,10.6%,.,2.6%,13.0%,i,.
CCOC(=O)c1c(-c2ccccc2)oc2ccc(NS(=O)(=O)c3ccccc3)cc12,.,0.2,2.2%,?,-7.4%,9.8
O=C(CCn1c(=O)c2cccn2c2cccnc21)N1CCN(c2ccccc2F)CC1,.,-0.2,32.2%,-1.0%,i,0.2
Nc1nc(Nc2cc(F)cc(F)c2)nc(NC2CCCC2)n1,.,0.9,.,.,.,0.7
CCCN1C(=O)/C(=C/c2c(N3CCNC(=O)C3CC(=O)OCC)nc3c(C)cccn3c2=O)SC1=S (stereo not given),1.0%,67.6*,-2.7%,-2.3%,-21.2%,6.0
SMILES,GLP-1R agonist,TRHR agonist,HEK293 tox,GLP1R inv ag,PTHR1 ag,TRHR PAM
Cc1ccc(S(=O)(=O)Nc2ccc(Cl)cc2)cc1NC(=O)c1cc2c(s1)CCCC2,-4.6%,0.3,?,?,-37.3%,32.2*
CCC1Nc2ncnc(N3CCc4ccccc4C3)c2N(Cc2ccc(Cl)cc2)C1=O (stereo not given),-1.8%,.,-15.7%,7.94µM*,-31.7%,.
Cn1c(C(=O)Nc2ccc(Cl)cc2)cc2cc(Cl)ccc21,-0.2%,0.8,-1.7%,17.1%,?,32.5*
COc1cc(OC)nc(-n2ncc(Br)c(Br)c2=O)n1,-4.6%,-0.6,3.16µM*,?,-30.2%,1.8
O=c1[nH]cnc2sc3c(c12)CCC3,4.5%,0.2,21.1%,17.3%,i,33.2*
Cc1cccc(N(C(=O)c2csnn2)C(C(=O)NC2CCCCC2)c2ccccn2)c1C (stereo not given),11.6%,-0.8,-22.9%,-6.0%,-15.1%,38.1*
O=C(/C=C/c1cn(-c2ccccc2)nc1-c1cccnc1)N1CCCCC1,21.4%,-1.4,-14.6%,14.0%,-0.7%,0.8
O=C(Nc1cnc2sc3c(n2c1=O)CCCC3)c1ccc(F)cc1,-7.7%,-0.7,-9.3%,29.1%,-15.0%[57.5 µM],0.0
O=C(NCCCn1ccnc1)c1ccc(N2CCCCCC2)c([N+](=O)[O-])c1,14.6%,-0.8,-1.0%,5.01µM*,i,-4.7
Cc1ccc(NC(=O)NCC2CCN(Cc3cccc(Cl)c3)CC2)c(Cl)c1,0.7%,0.5,-3.8%,?,i,4.0
O=S(=O)(c1ccc(NCCOc2ccccc2)nc1)N1CCCC1,16.5%,0.5,5.5%,1.9%,-28.6%,-1.8
O=C1C=C(c2cc3ccccc3s2)CCC1,-7.8%,.,-29.9%,2.51µM*,-76.9%,.
COc1ccccc1N(C)S(=O)(=O)c1ccc(C(=O)Nc2cccc(Br)c2)cc1,5.3%,.,-20.7%,?,-22.7%,.
Cc1ccc(C)n1-n1c(C)nc2sc3c(c2c1=O)CCCCC3,2.1%,-1.5,-13.1%,11.2µM*,-3.2%[57.5 µM],5.0
O=C1NC2(CCCCC2)C(=O)N1CCS(=O)(=O)Oc1ccccc1,5.2%,0.0,-2.4%,-0.4%,-0.9%,38.2*
COc1ccc(N(CC(=O)N2CCN(c3ccc(Cl)cc3)CC2)S(=O)(=O)c2c(C)n[nH]c2C)cc1,13.4%,0.1,-10.5%,11.2µM*,-9.8%,1.4
O=C(CN(Cc1ccccc1)S(=O)(=O)c1ccc(Br)cc1)NCc1ccco1,1.2%,-0.5,2.4%,7.94µM*,i,2.3
Cc1ccccc1Oc1nc2ccccn2c(=O)c1/C=C(\C#N)c1nc2ccccc2[nH]1,.,8.5,-12.5%,2.3%,i,1.2
